In the library only some 32% were active in any assay of this set; here they are far more common.
CYP2C9 activ: activators of human CYP2C9 | recombinant CYP2C9, luciferin-H conversion, luminescence; active compounds read high; factor 1 = untreated enzyme, 0 = blocked | activation factor at 5 µM | 1.4% of 96,000 active | AID 1024;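 active means activation factor of 2 or more for CYP2C9 at a 5 µM dose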;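 further: 0 = sulfaphenazole-blocked wells and 1 = vehicle-only wells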
PostGolgi yeast: growth inhibition of a yeast mutant, post-Golgi transport screen | 0.9% of 98,000 active | post-Golgi transport phenotypic cell assay | inhibition, % at 10 µM;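 further: yeast cells grown in 1536-well plates; yeast grown about 18 h at 30C before absorbance read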
PostGolgi ctrl: yeast control strain growth, post-Golgi counter-screen; efflux-deficient yeast background strain, growth absorbance A615, 16 h; inhibition, % at 10 µM; 5% of 98,000 active
CYP2C9 inhib: blocks human cytochrome P450 2C9 | P11712 | CYP2C9 Supersomes, luciferin-H conversion, luminescence | inhibition, % at 5 µM | 20% of 96,000 active | AID 777;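 active means blocking of liver enzyme CYP2C9 beyond about 50% at 5 µM, limit read from the data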
CYP2C19 activ: cytochrome P450 2C19 (human) activation; 96,000 tested, under 10 active; P33261; activation factor at 5 µM; recombinant CYP2C19, luciferin-H EGE luminescence; active compounds read high; 0 = fully inhibited enzyme, 1 = untreated enzyme;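 active means activation factor of at least 2 at 5 µM in the primary screen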;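 further: 0 = wells with 2.5 mM tranylcypromine and 1 = vehicle-only wells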
Target sequence (P33261 whole entry, looked up): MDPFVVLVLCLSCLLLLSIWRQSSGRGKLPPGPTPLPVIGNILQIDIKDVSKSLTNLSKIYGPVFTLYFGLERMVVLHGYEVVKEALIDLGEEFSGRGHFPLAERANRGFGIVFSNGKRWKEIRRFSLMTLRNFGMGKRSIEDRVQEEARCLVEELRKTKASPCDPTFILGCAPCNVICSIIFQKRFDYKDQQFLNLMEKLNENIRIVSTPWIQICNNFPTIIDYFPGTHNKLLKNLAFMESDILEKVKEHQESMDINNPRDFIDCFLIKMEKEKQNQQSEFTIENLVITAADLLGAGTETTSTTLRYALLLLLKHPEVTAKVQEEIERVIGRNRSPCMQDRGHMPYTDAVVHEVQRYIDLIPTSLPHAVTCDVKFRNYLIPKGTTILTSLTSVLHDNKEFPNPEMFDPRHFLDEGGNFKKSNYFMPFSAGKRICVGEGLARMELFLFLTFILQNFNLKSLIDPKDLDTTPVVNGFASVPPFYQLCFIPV
CYP2C19 inh: human CYP2C19 inhibition; P33261; CYP2C19 Supersomes, luciferin-H EGE luminescence, 30 min; inhibition, % at 5 µM; 21% of 96,000 active; AID 778;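 active means CYP2C19 inhibition above a set limit at 5 µM in the primary screen, cut at about 50% in these data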;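 further: plate controls were negative control wells for no effect and 2.5 mM tranylcypromine positive control for full effect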
* marks the source's active call; other numbers are inactive results; nt = no result shown. Unless noted, no stated cut-off is given here; in the data, active means inhibition above about 30%; inactive means the rest.

SMILES	CYP2C9 activ	PostGolgi yeast	PostGolgi ctrl	CYP2C9 inhib	CYP2C19 activ	CYP2C19 inh
O=C(Cn1c(C(=O)N2CCc3ccccc3C2)cc2sccc21)c1ccccc1	0.4	-2	28	64*	0.3	69*
CC(C)(C)c1ccc(OC(=O)Cn2c(C(F)(F)F)nc3ccccc32)cc1	0.8	-4	0	16	0.9	9
Clc1ccc(CO/N=C/c2c(-c3ccccc3)nc3n2CCS3)c(Cl)c1	0.4	23	18	65*	0.9	12
COc1ccc(C2=CSC3=C(C(=O)c4cccc(S(=O)(=O)N(C)C)c4)CCN23)cc1	0.4	-4	-2	64*	0.1	86*
CCOC(=O)Cc1nnc(NC(=O)CSc2nnc3c4ccccc4n(C(C)C)c3n2)s1	0	-7	7	98*	0.2	78*
CCOC(=O)N1CCC(N2CCN(S(=O)(=O)c3ccc(Cl)cc3)CC2)CC1	0.9	-1	8	13	0.8	15
Cn1c(NC(=O)c2cc(-c3ccc4c(c3)OCO4)nc3ccccc23)cc(=O)n(C)c1=O	0.3	-2	8	73*	0.7	30
COc1ccc(OC)c(NC(=O)CSc2ccccc2)c1	1.4	2	10	-38	0.4	57*
O=C(CCCN1C(=O)c2ccccc2C1=O)Oc1ccc(F)cc1	0.9	-6	38*	6	0.3	65*
Cc1cccc(Nc2nc(-c3ccccn3)cs2)n1	0.5	25	13	52*	0.4	58*
CCn1c(CC(=O)Nc2cccc(OC)c2)nnc1SCC(=O)N1CCN(c2ccccc2)CC1	0.4	2	11	59*	0.6	42
COc1ccc(OCCSc2nnc(-c3ccc(OC)cc3)n2N)cc1	0.7	20	5	32	0.6	38
COc1cc(NS(=O)(=O)c2ccc(F)cc2)c(OC)cc1NC(=O)C1CC1	0.8	-7	1	16	0	98*
CC(C)C(C(=O)N1CCOCC1)N1C(=O)c2ccccc2C1=O (stereo not given)	0.9	-3	0	14	0.9	14
COc1ccc(C2CC(=O)C(C=NCCO)=C(O)C2)cc1OC (stereo not given)	1.1	-11	-9	-10	1.1	-8
COc1cccc(C(C(=O)Nc2ccc(F)cc2)N(C(=O)Cn2nnc3ccccc32)C2CC2)c1 (stereo not given)	0.6	5	12	37	0.6	44
Cn1cccc1-c1nc2ccc(NC(=O)c3ccc([N+](=O)[O-])cc3)cc2[nH]1	0.9	3	-4	8	1	1
CCN(Cc1ccccc1)S(=O)(=O)c1ccc(S(=O)(=O)N2CCN(CCC#N)CC2)cc1	1	5	7	-3	1.3	-26
COc1ccc(CNC(=O)c2ccc(=O)oc2)cc1OC	0.8	-4	4	23	0.6	39
COc1ccccc1C(=O)NCCn1ccc2ccccc21	1.1	20	4	-5	0.1	88*
O=C(COC(=O)c1cccs1)c1ccccc1	0.2	-5	6	78*	0.1	89*
Cc1cc(NC(=O)CSc2cn(CCNC(=O)c3ccccc3)c3ccccc23)no1	0.1	-4	17	94*	0.1	90*
CCOC(=O)c1ccc(NC(=O)Nc2cc(C)on2)cc1	1.1	17	-7	-8	1.1	-6
CCOC(=O)c1sc(NC(=O)c2cc(-c3ccccc3)nc3ccccc23)c(C#N)c1C	0.5	-11	9	49	1	5
O=C1NCCCC1C(=O)N1CCN(C(c2ccccc2)c2ccccc2)CC1 (stereo not given)	1	nt	nt	2	1	-5
Cc1ccccc1NC1=C/C(=N\S(=O)(=O)c2cccs2)c2ccccc2C1=O	0.2	107*	101*	84*	0.2	82*
CC(=O)N1CCC(N(CCCOC(C)C)C(=O)Nc2ccc(C)c(C)c2)CC1	1	5	20	0	1.1	-12
O=C(Oc1ccccc1Cl)c1ccc(-n2cncn2)nc1	0.2	7	9	78*	0.1	93*
CCS(=O)(=O)c1ccc2oc(SCC(=O)NC(C)C3CC4CCC3C4)nc2c1 (stereo not given)	0.8	8	6	24	0.9	10
Cc1cc(C)nc(NC(=O)/C=C/c2cccs2)c1	1.3	-1	8	-34	0.9	8

Assay outcomes (PubChem)
